Laboratory results taken from PubChem BioAssay.
Values joined by “and” are separate entries in the source; they are usually repeats but may differ in a detail not shown here. Equal entries are not always repeated. Active and inactive are the calls of the source. Unless noted, no rule for the calls is given here.

What was measured:
[1] = test system: Wnt5a (protein binding on small-molecule microarray); test: small molecules binding Wnt5a protein – biophysical, small-molecule microarray, 635/667 nm fluorescence, primary screen (AID 1142); conditions: 635 nm fluorescence, higher = more signal;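 also: fluorescence read at 667 nm with signal to noise per printed feature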
[2] = ATP-based viability of Huh7 replicon cells – cell-based, CellTiter-Glo luminescence, basal, 48 h, cytotoxicity control for HCV replication inhibitor project, primary screen (AID 1143); conditions: higher = more signal, called active from +8 up or from −8 down;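 also: Huh7 hepatoma cells carrying a hepatitis C replication reporter with no stimulus; test concentration not given here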
[3] = Pseudomonas biofilm growth suppression – PAO1 strain, BacTiter-Glo luminescence, LB-PBS, primary screen (AID 1144); conditions: P. aeruginosa PAO1 biofilm, 12 h, higher = more signal
[4] = basal CRE-LacZ reporter activity in PC12 – cell-based, unstimulated, primary screen (AID 1145); conditions: no forskolin, luminescence, 4.5 h, higher = more signal, called active from +8 up or from −8 down
[5] = forskolin-driven CRE-LacZ activity in PC12 – cell-based, CRE-LacZ reporter, forskolin-stimulated, primary screen (AID 1146); conditions: luminescence, 4.5 h, higher = more signal, called active from +8 up or from −8 down;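 also: PC12 cells with 6xCRE LacZ reporter stimulated by forskolin 10 µM; beta-galactosidase reporter signal reflecting CREB driven transcription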
[6] = molecular target: Streptavidin (Streptomyces avidinii) (UniProt P22629); test: compounds binding control protein streptavidin – biophysical, small-molecule microarray, 635/667 nm fluorescence, artefact control for SMM compound annotation, primary screen (AID 1147); conditions: higher = more signal;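 also: signal reflects streptavidin binding to arrayed compounds as a control protein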
Chain of Streptavidin (Streptomyces avidinii) (P22629 whole entry, looked up): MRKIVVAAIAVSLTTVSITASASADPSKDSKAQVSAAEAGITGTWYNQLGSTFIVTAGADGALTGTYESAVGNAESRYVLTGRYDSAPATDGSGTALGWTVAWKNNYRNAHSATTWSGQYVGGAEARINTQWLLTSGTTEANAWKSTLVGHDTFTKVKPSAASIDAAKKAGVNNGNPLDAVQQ

[7] = probe aInhba binding on compound microarray – biochemical, small-molecule microarray, 635/667 nm fluorescence, primary screen (AID 1148); conditions: higher = more signal;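 also: score merges 667nm spot fluorescence with signal-to-noise for antibody binding to printed compounds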
Torsin-1A (Homo sapiens) [8] = molecular target: Torsin-1A (Homo sapiens) (UniProt O14656); test: TOR1A wild-type binding on microarray – cell lysate, small-molecule microarray, lysate, 635/667 nm, primary screen (AID 1149); conditions: COS7 hTOR1A-WT lysate, 635 nm fluorescence, higher = more signal
Chain of Torsin-1A (Homo sapiens) (O14656 whole entry, looked up): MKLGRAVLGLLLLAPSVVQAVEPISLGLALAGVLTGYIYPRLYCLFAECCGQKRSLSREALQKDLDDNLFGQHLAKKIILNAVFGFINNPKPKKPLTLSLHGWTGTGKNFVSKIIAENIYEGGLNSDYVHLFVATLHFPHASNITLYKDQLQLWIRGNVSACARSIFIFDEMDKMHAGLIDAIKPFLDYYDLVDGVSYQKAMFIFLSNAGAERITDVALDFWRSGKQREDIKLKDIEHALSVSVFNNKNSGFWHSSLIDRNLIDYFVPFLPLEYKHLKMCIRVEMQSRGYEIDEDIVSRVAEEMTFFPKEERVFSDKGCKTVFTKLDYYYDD

Torsin-1A (Homo sapiens) [9] = molecular target: Torsin-1A (Homo sapiens) (UniProt O14656); test: torsin A mutant lysate binding on microarrays – cell lysate, small-molecule microarray, COS7 lysate, 635/667 nm fluorescence, primary screen (AID 1150); conditions: COS7 hTOR1A mutant lysate, 635 nm fluorescence, higher = more signal;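 also: score pools 667 nm emission and signal to noise measuring lysate protein binding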
[10] = test system: Sonic hedgehog protein (Shh); test: Sonic hedgehog microarray binding compounds – biochemical, small-molecule microarray, 635/667 nm fluorescence, primary screen (AID 1151); conditions: 635 nm fluorescence, higher = more signal;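 also: Shh protein binding to compounds spotted on small-molecule microarray slides; score combines spot fluorescence intensity with signal-to-noise across triplicate slides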
[11] = optical density shifts of acrAB sulA E. coli – strain DRC41, OD650, 48 h, E. coli filamentation inducer project, primary screen (AID 1152); conditions: higher = more signal, called active from +8 up or from −8 down;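 also: E. coli MC1000 strain DRC41 lacking acrAB efflux pump and sulA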
[12] = probe aLefty1 binding on compound microarray – biochemical, small-molecule microarray, 635/667 nm fluorescence, primary screen (AID 1153); conditions: higher = more signal;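 also: score merges spot fluorescence with signal-to-noise ratio from the scanned slide images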
[13] = plasmodial surface anion channel blockers, osmotic lysis – cell-based, P. falciparum Indochina, OD700, 1 h, primary screen (AID 1154); conditions: P. falciparum Indochina infected RBC osmotic lysis, higher = more signal, called active from +8 up or from −8 down
[14] = plasmodial surface anion channel blockers, osmotic lysis – cell-based, P. falciparum Indochina, OD700, 2 h, primary screen (AID 1155);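 also: lysis reports solute entry through the parasite surface anion channel PSAC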; conditions: P. falciparum Indochina infected erythrocytes, higher = more signal, called active from +8 up or from −8 down
[15] = changes in parasitized red cell lysis, either direction – P. falciparum Indochina, OD700, 3 h, PSAC antagonist project, primary screen (AID 1156); conditions: P. falciparum-infected erythrocytes, osmotic lysis, higher = more signal, called active from +8 up or from −8 down
[16] = plasmodial surface anion channel blockers, osmotic lysis – cell-based, P. falciparum Indochina, OD700, 18 h, primary screen (AID 1157); conditions: P. falciparum Indochina infected erythrocytes, osmotic lysis OD700, 18 h; higher = more signal, called active from +8 up or from −8 down
[17] = S6 kinase pathway phospho-S6 level changes – cell-based, A549, cytoblot, luminescence, serum-stimulated, primary screen (AID 1158); conditions: 5 h, higher = more signal;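 also: serum-stimulated A549 lung adenocarcinoma cells; signal is phosphorylated S6 detected by cytoblot immunostaining with HRP secondary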
[18] = molecular target: NADPH oxidase 2 (Homo sapiens) (UniProt P04839); test: compounds shifting NOX2 Amplex Red fluorescence – cell-based, HEK293-NOX2, PMA-stimulated, NOX inhibitor project, primary screen (AID 1159); conditions: 45 min, higher = more signal, called active from +8 up or from −8 down; also: test concentration not given here
Chain of NADPH oxidase 2 (Homo sapiens) (P04839 whole entry, looked up): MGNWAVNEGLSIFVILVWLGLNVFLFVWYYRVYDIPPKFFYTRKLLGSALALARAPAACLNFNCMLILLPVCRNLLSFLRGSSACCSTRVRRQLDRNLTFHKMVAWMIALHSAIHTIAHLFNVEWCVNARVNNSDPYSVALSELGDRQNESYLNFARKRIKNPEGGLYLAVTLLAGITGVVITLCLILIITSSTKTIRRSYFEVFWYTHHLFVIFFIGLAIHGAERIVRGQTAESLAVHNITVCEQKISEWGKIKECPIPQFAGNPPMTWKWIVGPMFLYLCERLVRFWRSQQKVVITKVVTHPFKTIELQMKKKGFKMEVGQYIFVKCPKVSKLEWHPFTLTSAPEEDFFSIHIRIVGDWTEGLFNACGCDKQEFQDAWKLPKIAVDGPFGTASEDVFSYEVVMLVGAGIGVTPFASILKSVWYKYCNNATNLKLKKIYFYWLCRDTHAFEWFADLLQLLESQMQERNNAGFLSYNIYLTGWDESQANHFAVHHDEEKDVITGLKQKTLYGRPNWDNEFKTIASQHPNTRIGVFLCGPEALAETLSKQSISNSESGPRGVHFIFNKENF

[19] = molecular target: NADPH oxidase 4 (Homo sapiens) (UniProt Q9NPH5); test: compounds shifting NOX4 Amplex Red fluorescence – cell-based, HEK293-NOX4, tetracycline-induced, NOX inhibitor project, primary screen (AID 1160); conditions: HEK293-NOX4, Amplex Red H2O2 fluorescence, 45 min; higher = more signal, called active from +8 up or from −8 down
Chain of NADPH oxidase 4 (Homo sapiens) (Q9NPH5 whole entry, looked up): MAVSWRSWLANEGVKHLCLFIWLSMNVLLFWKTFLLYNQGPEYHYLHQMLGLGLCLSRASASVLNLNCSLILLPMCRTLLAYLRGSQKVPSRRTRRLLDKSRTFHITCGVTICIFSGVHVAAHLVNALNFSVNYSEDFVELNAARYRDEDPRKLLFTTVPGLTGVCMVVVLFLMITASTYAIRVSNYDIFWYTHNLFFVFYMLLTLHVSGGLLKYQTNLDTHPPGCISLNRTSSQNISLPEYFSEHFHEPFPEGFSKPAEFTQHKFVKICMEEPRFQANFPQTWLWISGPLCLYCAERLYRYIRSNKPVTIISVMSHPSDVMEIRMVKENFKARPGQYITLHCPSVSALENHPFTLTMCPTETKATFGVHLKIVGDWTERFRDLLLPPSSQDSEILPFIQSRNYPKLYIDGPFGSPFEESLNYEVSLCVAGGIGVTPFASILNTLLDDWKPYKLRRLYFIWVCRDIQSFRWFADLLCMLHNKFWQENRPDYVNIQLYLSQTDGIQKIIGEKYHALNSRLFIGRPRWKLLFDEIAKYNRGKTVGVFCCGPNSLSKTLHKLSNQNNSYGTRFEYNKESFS

[20] = molecular target: NADPH oxidase 5 (Homo sapiens) (UniProt Q96PH1); test: compounds shifting NOX5 Amplex Red fluorescence – cell-based, HEK293-NOX5, NOX inhibitor project, primary screen (AID 1161); conditions: HEK293-NOX5, ionomycin, 45 min, higher = more signal
Chain of NADPH oxidase 5 (Homo sapiens) (Q96PH1 whole entry, looked up): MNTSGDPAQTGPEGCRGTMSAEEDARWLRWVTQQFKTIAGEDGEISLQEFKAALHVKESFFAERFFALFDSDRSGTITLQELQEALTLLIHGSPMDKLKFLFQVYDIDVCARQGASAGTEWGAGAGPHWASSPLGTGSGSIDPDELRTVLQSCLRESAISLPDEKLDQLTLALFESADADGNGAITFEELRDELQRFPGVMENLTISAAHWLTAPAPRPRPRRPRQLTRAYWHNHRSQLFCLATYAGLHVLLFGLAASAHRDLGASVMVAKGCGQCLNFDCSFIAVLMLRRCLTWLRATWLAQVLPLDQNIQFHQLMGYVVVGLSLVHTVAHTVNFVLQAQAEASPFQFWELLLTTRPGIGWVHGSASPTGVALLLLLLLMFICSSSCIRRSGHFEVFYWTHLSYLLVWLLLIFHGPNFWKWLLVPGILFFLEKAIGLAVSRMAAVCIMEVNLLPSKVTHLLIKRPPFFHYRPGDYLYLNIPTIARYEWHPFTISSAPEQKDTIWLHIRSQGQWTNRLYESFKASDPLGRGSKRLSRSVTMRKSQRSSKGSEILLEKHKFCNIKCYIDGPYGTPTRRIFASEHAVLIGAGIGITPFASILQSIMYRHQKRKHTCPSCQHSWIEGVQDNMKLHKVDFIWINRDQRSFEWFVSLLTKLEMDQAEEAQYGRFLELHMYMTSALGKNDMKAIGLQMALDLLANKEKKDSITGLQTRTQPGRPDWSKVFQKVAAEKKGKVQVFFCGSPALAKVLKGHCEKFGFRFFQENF

Structure (SMILES) | composite z-score [1] | z-score [2] | z-score [3] | z-score [4] | z-score [5] | composite z-score [6] | composite z-score [7] | composite z-score (Torsin-1A (Homo sapiens) [8]) | composite z-score (Torsin-1A (Homo sapiens) [9]) | composite z-score [10] | z-score [11] | composite z-score [12] | z-score [13] | z-score [14] | z-score [15] | z-score [16] | z-score [17] | z-score [18] | z-score [19] | z-score [20]
COC(=O)[C@@]1(Cc2ccc(F)cc2)[C@H]2c3cc(C(=O)N4CCCC4)n(Cc4c(CO)[nH]cc(C)c4=O)c3C[C@H]2CN1C(=O)c1ccccc1 | 2.18 and 0.117 | -1.28 (inactive) and -0.88 (inactive) | -0.0556 (inactive) and 0.0252 (inactive) | 0.762 (inactive) and 0.962 (inactive) | 3.71 (inactive) and 3.05 (inactive) | 0.418 and -0.248 | 1.24 and 0.131 | 0.113 and -0.501 | 0.797 and 0.232 | -0.552 and -0.661 | -1.7 (inactive) and -1.76 (inactive) | 1.63 and 0.0811 | 1.02 (inactive) and 1.15 (inactive) | 0.148 (inactive) and 0.543 (inactive) | 0.63 (inactive) and 0.306 (inactive) | 0.398 (inactive) and 0.57 (inactive) | -0.52 and -0.213 | 0.636 (inactive) and 0.617 (inactive) | -1.58 (inactive) and -0.346 (inactive) | -2.05 and -0.222
C=CCN(C(=O)C(c1cccs1)N(C(=O)/C=C\C(=O)O)C(C)(C)CO)C(C)(C)C (stereo not given) | -0.291 and -0.768 | -0.261 (inactive) and 0.272 (inactive) | -1.52 (inactive) and -1.38 (inactive) | -0.887 (inactive) and -0.761 (inactive) | -0.706 (inactive) and -0.329 (inactive) | -0.689 and -1.22 | -0.0581 and -0.0791 | -0.331 and -0.511 | 0.214 and 1.51 | -0.645 and -0.105 | 2.48 (inactive) and 1.85 (inactive) | -0.0647 and -0.103 | -0.534 (inactive) and -0.537 (inactive) | -1.13 (inactive) and -0.574 (inactive) | -0.936 (inactive) and -0.092 (inactive) | -1.37 (inactive) and -0.725 (inactive) | 1.6 and 0.974 | -0.192 (inactive) and -0.0748 (inactive) | -0.755 (inactive) and -0.588 (inactive) | 0.163 and 0.51
Cc1cc2c(nc1C)CCCN2CC(O)CN1CCCc2nc(-c3ccc(Br)cc3)ccc21 (stereo not given) | 0.573 and 1.08 | -0.721 (inactive) and -1.07 (inactive) | -0.0664 (inactive) and 0.806 (inactive) | 0.0167 (inactive) and 0.382 (inactive) | -0.362 (inactive) and -0.274 (inactive) | 1.4 and 1.8 | 0.496 and 0.639 | 0.501 and 0.62 | 0.797 and 0.251 | 1.13 and 1.11 | -0.402 (inactive) and -0.327 (inactive) | 0.585 and 0.584 | 12.1 (active) and 8.25 (active) | 1.55 (inactive) and 0.974 (inactive) | 1.59 (inactive) and 1.02 (inactive) | 0.739 (inactive) and 0.394 (inactive) | 0.0832 and -0.44 | 1.74 (inactive) and 1.1 (inactive) | -1.98 (inactive) and -1.54 (inactive) | -2.82 and -2.56
CC(C)[Si]1(C(C)C)OCc2cc(CCCc3cc4c(c(CCc5ccccc5)n3)[Si](C(C)C)(C(C)C)OC4)nc(CCc3ccccc3)c21 | 0.0898 and 0.0154 | -0.871 (inactive) and 0.114 (inactive) | 0.0644 (inactive) | 0.731 (inactive) and 0.469 (inactive) | -0.315 (inactive) and 0.352 (inactive) | -0.59 and 0.473 | -0.0791 and 0.0442 | -0.473 and 0.21 | 0.0547 and 0.39 | 0.405 and 0.595 | 2.34 (inactive) and -0.836 (inactive) | -0.147 and -0.192 | 1.1 (inactive) and 0.221 (inactive) | -0.712 (inactive) and -0.436 (inactive) | -1.01 (inactive) and -0.355 (inactive) | -0.788 (inactive) and -0.406 (inactive) | 0.0671 and -0.999 | 1.5 (inactive) and 0.412 (inactive) | 0.0233 (inactive) and 0.608 (inactive) | -2.98 and -0.0908
CCCC[C@@H]1CN2[C@@H](CC[C@@H](C)[C@@H]2c2ccc(Br)cc2)C(=O)O1 | -0.0248 and 0.0673 | -0.216 (inactive) and -0.116 (inactive) | 0.283 (inactive) and 1.16 (inactive) | -0.704 (inactive) and 1.1 (inactive) | 0.693 (inactive) and 0.189 (inactive) | 0.119 and 0.117 | -0.101 and 0.0074 | 0.434 and -0.0758 | 0.458 and 0.139 | 0.611 and 0.993 | -0.247 (inactive) and -1.23 (inactive) | -0.0601 and -0.0141 | 0.952 (inactive) and 1.74 (inactive) | -0.255 (inactive) and 0.94 (inactive) | 0.0015 (inactive) and -0.273 (inactive) | 0.367 (inactive) and 0.443 (inactive) | -1.02 and -0.612 | 1.18 (inactive) and -0.0488 (inactive) | 0.883 (inactive) and 0.821 (inactive) | 0.637 and 0.0426
COC(=O)C1=C(C)N(Cc2ccccc2)C2=C3C(=O)N(C)C(=O)[C@@H]3[C@@](O)(C(=O)OC)C(=O)N2[C@@H]1c1ccccc1 | 0.147 and 0.126 | 0.961 (inactive) and -0.294 (inactive) | -0.153 (inactive) and -0.448 (inactive) | 2.18 (inactive) and 0.992 (inactive) | -0.152 (inactive) and -0.755 (inactive) | 0.378 and 0.131 | 0.038 and 0.0173 | 0.154 and 0.161 | 0.491 and 0.207 | -0.004 and 0.436 | 0.71 (inactive) and -0.313 (inactive) | 0.0341 and 0.0278 | -0.188 (inactive) and -1.06 (inactive) | -0.215 (inactive) and -1.49 (inactive) | -0.745 (inactive) and -0.379 (inactive) | -0.339 (inactive) and -1.77 (inactive) | -0.137 and 1.48 | 1.13 (inactive) and -0.926 (inactive) | 0.507 (inactive) and 0.254 (inactive) | -0.0308 and 0.418
CO[C@H]1COC(=O)CC=C[C@@H](C)COC(=O)[C@H](CCSC)NC(=O)CC=C[C@@H]1C | 0.748 and 0.382 | -1.11 (inactive) and -1.94 (inactive) | -0.2 (inactive) | -0.473 (inactive) and 0.882 (inactive) | -0.367 (inactive) and -0.742 (inactive) | -0.909 and -1.04 | -0.0645 and -0.341 | 3.27 and 3.04 | 3.74 and 3.09 | 1.74 and 2.35 | -0.949 (inactive) and -0.0368 (inactive) | -0.188 and 0.32 | -0.304 (inactive) and 0.171 (inactive) | -0.237 (inactive) and 0.588 (inactive) | -0.425 (inactive) and -0.189 (inactive) | 0.256 (inactive) and -0.0409 (inactive) | 0.676 and 0.163 | 1.07 (inactive) and -1.99 (inactive) | -0.824 (inactive) and 0.413 (inactive) | -0.812 and -0.479
